Measurements taken from PubChem BioAssay (NCATS).
Records with an inconclusive call do not appear. Values without a mark were called inactive. Calls of active or inactive are those of the source. Calls come from the whole dose curve; as a rule, active = well fitted inhibition curve with a large enough effect; inconclusive = small, poorly fitted or top-dose-only effect; inactive = flat fitted curve, though single readings scatter.
Potency is the fitted concentration of half-maximal effect.

Test: BET inhibitor-based combinations targeting novel dependencies in MECOM-rearranged (r) AML: AML-191 cell line (AID 2202236; note: nearly all actives have a fitted effect of over 35% in size;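 for viability (% of control): plate controls were vehicle wells for no effect and wells without cells for full effect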)
Details: AML-191 viability, CellTiter-Glo luminescence, 48 h; series mostly up to 46 µM; viability (% of control): at the top concentration
How it was run: (§1)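 AML cell lines seeded at 500 cells/well, treated with 11-point dose curves for 48 h. Viability by CellTiter-Glo luminescence, normalised to DMSO and empty wells; activity expressed as AUC and per-cell-line Z-transformed AUC.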
For `COc1cc2ncn(-c3cc(OCc4ccccc4S(C)(=O)=O)c(C#N)s3)c2cc1OC`, the “viability (% of control)” value was 96.8%. For `O=C1CN2Cc3c(ccc(Cl)c3Cl)N=C2N1`, the “viability (% of control)” value was 107%. In the case of `O=C(O)[C@@H](c1ccc(OCc2ccc3ccccc3n2)cc1)C1CCCC1`, the “viability (% of control)” value is reported as 104%. For `CN(C(Cc1ccc(OS(=O)(=O)c2cccc3cnccc23)cc1)C(=O)N1CCN(c2ccccc2)CC1)S(=O)(=O)c1cccc2cnccc12` (centres undefined), the Potency was 9.34 µM (active). With `O=c1cc(-c2ccccc2)oc2cc(O)c(O)c(O)c12` the Potency was 18.6 µM (active). In the case of `N#CC(c1ccc(Cl)cc1)c1c(Cl)cc(-n2ncc(=O)[nH]c2=O)cc1Cl` (centres undefined), the Potency is reported as 16.6 µM (active). In the case of `COc1cc2c(cc1Cc1cccc(Cl)c1F)c(=O)c(C(=O)O)cn2[C@H](CO)C(C)C`, the Potency is reported as 9.34 µM (active). With `CCCCc1oc2ccccc2c1C(=O)c1cc(I)c(OCCN(CC)CC)c(I)c1` the Potency was 20.9 µM (active). For `Cc1cccc(CN2CCN(C(c3ccccc3)c3ccc(Cl)cc3)CC2)c1` (centres undefined), the “viability (% of control)” value was 93.3%. With `O=C1CCc2ccc(OCCCCN3CCN(c4cccc(Cl)c4Cl)CC3)cc2N1` the Potency was 23.5 µM (active). For `Nc1nc(N)c2nc(-c3cccc(O)c3)c(-c3cccc(O)c3)nc2n1`, the Potency was 18.6 µM (active).

Test: BET inhibitor-based combinations targeting novel dependencies in MECOM-rearranged (r) AML: AML-194 cell line (AID 2202237; note: nearly all actives have a fitted effect of over 40% in size;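 for viability (% of control): plate controls were vehicle wells for no effect and wells without cells for full effect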)
Details: AML-194 (MECOM-r AML) viability, CellTiter-Glo, 48 h; series mostly up to 46 µM; viability (% of control): at the top concentration
How it was run: as §1
With `CC[C@@H]([C@H](C)O)n1ncn(-c2ccc(N3CCN(c4ccc(OCC5CO[C@@](Cn6cncn6)(c6ccc(F)cc6F)C5)cc4)CC3)cc2)c1=O` (some centres undefined) the Potency was 4.17 µM (active). For `COc1cc(C(=O)NS(=O)(=O)c2ccccc2C)ccc1Cc1cn(C)c2ccc(NC(=O)OC3CCCC3)cc12`, the “viability (% of control)” value was 105%. For `COc1cc2ncn(-c3cc(OCc4ccccc4S(C)(=O)=O)c(C#N)s3)c2cc1OC`, the “viability (% of control)” value was 101%. For `O=C1CN2Cc3c(ccc(Cl)c3Cl)N=C2N1`, the “viability (% of control)” value was 109%. For `O=C(O)[C@@H](c1ccc(OCc2ccc3ccccc3n2)cc1)C1CCCC1`, the “viability (% of control)” value was 99.4%. For `CCc1ccc(CCOc2ccc(CC3SC(=O)NC3=O)cc2)nc1` (centres undefined), the Potency was 5.25 µM (active). For `CCCCCCCc1ccc(CCc2cccc(O)c2C(=O)O)cc1`, the “viability (% of control)” value was 87.9%. In the case of `Cc1nc2ccc(C(=O)N3CCC4(CC3)CC(=O)c3c(cnn3C(C)C)C4)cc2[nH]1`, the “viability (% of control)” value is reported as 94.2%. In the case of `CC(C)C(C)C=CC(C)C1CCC2C3=CC=C4CC(O)CCC4(C)C3CCC21C` (centres undefined), the “viability (% of control)” value is reported as 106%. For `CC[C@H](C)n1cc(C)c2c(C(=O)NCc3c(C)cc(C)[nH]c3=O)cc(-c3ccc(N4CCNCC4)nc3)cc21`, the “viability (% of control)” value was 73.3%. For `N#CC(c1ccc(Cl)cc1)c1c(Cl)cc(-n2ncc(=O)[nH]c2=O)cc1Cl` (centres undefined), the “viability (% of control)” value was 100%. For `COc1cc2c(cc1Cc1cccc(Cl)c1F)c(=O)c(C(=O)O)cn2[C@H](CO)C(C)C`, the Potency was 8.33 µM (active). In the case of `O=C(c1ccc(F)cc1)N1CCC[C@H](c2nc(-c3ccc(F)cc3)no2)C1`, the “viability (% of control)” value is reported as 93.8%. With `Cc1cccc(CN2CCN(C(c3ccccc3)c3ccc(Cl)cc3)CC2)c1` (centres undefined) the “viability (% of control)” value was 101%. In the case of `Nc1[nH]c(=O)ncc1F`, the “viability (% of control)” value is reported as 104%. With `Clc1ccc(COC(Cn2ccnc2)c2ccc(Cl)cc2Cl)c(Cl)c1` (centres undefined) the Potency was 26.3 µM (active). For `O=C1CCc2ccc(OCCCCN3CCN(c4cccc(Cl)c4Cl)CC3)cc2N1`, the Potency was 26.3 µM (active). With `Nc1nc(N)c2nc(-c3cccc(O)c3)c(-c3cccc(O)c3)nc2n1` the “viability (% of control)” value was 97.9%.
